About 1,300 (0.68%) of roughly 190,000 compounds were called active. The entries come from a sample that favours actives as a whole. Values without a mark were called inactive. Rule as the data show it: active = inhibition above about 50%; inactive = the rest.
target: Mannose-6-phosphate isomerase (Homo sapiens) (UniProt P34949); experiment: human PMI inhibitors, high substrate, primary screen, biochemical, fluorescence intensity, high mannose 6-phosphate (AID 1220); conditions: recombinant PMI enzyme, coupled fluorescence intensity; at 20 µM; stronger effect = higher value
Sequence (P34949 whole entry, looked up): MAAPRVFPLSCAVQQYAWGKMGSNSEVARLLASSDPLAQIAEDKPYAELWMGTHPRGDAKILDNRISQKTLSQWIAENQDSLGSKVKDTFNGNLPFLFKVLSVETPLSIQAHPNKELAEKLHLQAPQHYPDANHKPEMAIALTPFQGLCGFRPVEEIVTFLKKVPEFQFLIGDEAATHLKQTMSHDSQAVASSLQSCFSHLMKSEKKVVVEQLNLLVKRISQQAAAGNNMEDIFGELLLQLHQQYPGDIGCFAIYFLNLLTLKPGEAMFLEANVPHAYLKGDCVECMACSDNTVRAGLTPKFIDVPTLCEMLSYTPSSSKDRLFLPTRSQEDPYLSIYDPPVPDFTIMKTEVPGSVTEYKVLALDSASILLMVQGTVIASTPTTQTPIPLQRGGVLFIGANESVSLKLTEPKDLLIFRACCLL

Compound | inhibition
O=C1c2ccccc2C(=O)c2c1ncn2-c1ccccc1 | 59.1% (active)
CN(C)N1C(N)=C(C#N)C(c2ccsc2)C2=C1CCCC2=O (stereo not drawn) | 61% (active)
CC(C)c1ccc(CNC(=O)C(=O)Nc2nccs2)cc1 | -3.8%
Cc1cc(NCCCn2ccnc2)n2nc(-c3ccc(F)cc3)cc2n1 | -14.3%
CC(=O)NC1(C(F)(F)F)NC(=O)N(c2ccc(F)cc2)C1=O (stereo not drawn) | -10.2%
Cc1cc(N2CCCC2=O)c(N)cc1N | 4.5%
CCCCOC(=O)C1[C@H]2C(=O)N(CCc3ccccc3)C[C@]23C=C[C@H]1O3 (stereo partly drawn) | -0.4%
COc1ccc(OC)c(-n2c(-c3cccc(S(=O)(=O)N(C)C)c3)n[nH]c2=S)c1 | 15.9%
Cc1[nH]n(-c2ccccc2)c(=O)c1/C=N/NC(=O)COc1ccccc1[N+](=O)[O-] | 58.1% (active)
COc1ccc(CNC(=O)CN(c2ccccc2)S(=O)(=O)c2ccccc2[N+](=O)[O-])cc1 | -11.2%
Cc1cc(C(=O)N/N=C/c2ccc3c(c2)OCO3)c(C)n1-c1ccc(F)cc1 | -30.4%
Cc1c(C)c2ccc(OS(C)(=O)=O)c(C)c2oc1=O | -10.6%
COC(=O)c1ccc(NC(=O)Nc2ccccc2F)cc1 | 11%
CC(C)CNC(=O)CSc1nc2scc(-c3ccccc3)c2c(=O)[nH]1 | -14.2%
COC(=O)C(C(C)=O)C1=C/C(=N\S(=O)(=O)c2ccc(C)cc2)c2ccccc2C1=O (stereo not drawn) | 18%
CC1CCC(C(C)C)C(OCC[N+](C)(C)C)C1 (stereo not drawn) | 8.9%
Cc1cc(NC(=O)c2ccccc2)n(-c2nc3ccccc3[nH]2)n1 | 59.2% (active)
C=CCNC(=S)Nc1cccc(NC(=S)NCC=C)c1 | 5.5%
COc1ccc(C2CC(=O)N3CN(Cc4ccco4)CSC3=C2C#N)cc1 (stereo not drawn) | 73.2% (active)
Cc1ccc(CNC(=O)c2cc3c(-c4ccc(Cl)cc4)nn(C)c3s2)o1 | 12.8%
CCOC(=O)c1c(C)[nH]c(C)c1-c1ccccc1OC | 1.6%

Compound | inhibition
CC(=O)N1c2ccccc2NC2=C(C(=O)CCC2)C1c1ccc(F)cc1 (stereo not drawn) | 13.6%
O=C(CN1CCN(c2ccc(O)cc2)CC1)Nc1ccc2c(c1)OCCO2 | 62.8% (active)
CCOC(=O)N1CCN(C(=O)Nc2ccc3nc(C)c(C)nc3c2)CC1 | 48.9%
O=C(O)C1=C[C@@H](c2ccc3c(c2)OCO3)C[C@@H](OCc2ccc(CO)cc2)O1 | 4.3%
Cc1[nH]c(=O)c(C#N)cc1-c1ccccc1 | 10.3%
CCOC(=O)c1c(-c2ccccc2)[nH]c2ccc(O)cc12 | 5.9%
CCn1cc(C(=O)O)c(=O)c2cnc(N3CCN(C(=O)Nc4cccc5ccccc45)CC3)nc21 | 58.3% (active)
c1ccc(COc2cccc(CNn3cnnc3)c2)cc1 | 0.5%
CC/C(=N/OC(=O)c1cccc(C)c1)C(=O)c1cccs1 | -0.6%
COc1ccc2c(c1)-c1nc(NC(=O)c3cccs3)sc1CC2 | -22.3%
CCOc1ccccc1CNc1ccc(O)cc1 | 59.4% (active)
CCOC(=O)c1c(C)n(C)c2ccc(O)c(CN3CCN(C)CC3)c12 | 54.1% (active)
CCOc1cc(N2CCOCC2)c(OCC)cc1NC(=O)Cc1cccc2ccccc12 | -0.6%
N#CC1=C(N)OC2=C(CN(Cc3ccccc3)C/C2=C\c2cccnc2)C1c1cccnc1 (stereo not drawn) | 11.3%
N#CC1(c2nc3ccccc3[nH]2)CC1c1ccc2c(c1)OCO2 (stereo not drawn) | 0.1%
COc1ccc(C2=NOC(C(=O)NC3CCCCC3)C2)cc1OC (stereo not drawn) | 11.9%
COc1ccc(C(=O)NCc2nnc(SCC(=O)Nc3cccc(F)c3)o2)cc1 | -10.6%
O=C1NC(=S)S/C1=C\c1ccc(SCc2ccccc2)o1 | 66.9% (active)
Cc1cc(C)c(S(=O)(=O)Nc2ccc(O)c(Sc3ncn[nH]3)c2)c(C)c1 | 13.7%
CC(=O)Nc1cccc(NC(=O)CSc2ccc3nnc(CCNC(=O)c4ccccc4)n3n2)c1 | 10.1%
COc1cc(CN2CCC(C(=O)N3CCN(c4ccccc4F)CC3)CC2)ccc1O | 13.4%

Compound | inhibition
CCCCn1c(=O)[nH]c2nc3cc(N)ccc3nc2c1=O | 52.5% (active)
COCCCNC(=O)c1cc(C(=O)c2c(-c3c(Cl)cccc3Cl)noc2C)c[nH]1 | -2.4%
CCNC(=S)Nc1cc(OC)c(NC(=O)c2ccco2)cc1OC | 33.9%
CCOC(=O)c1ccc2c(c1)N(CC(=O)N1CCCCC1)C(=O)C(C)(C)O2 | 5.7%
COc1ccc(CCn2nnnc2C(CC(C)C)N2CCN(c3ncccn3)CC2)cc1OC (stereo not drawn) | 7.5%
Cc1ccc(C)c(N2CCN(C(=O)CNS(=O)(=O)c3cccs3)CC2)c1 | -4.9%
NC(=O)C1CCN(C(=O)C2CCN(S(=O)(=O)c3ccccc3)CC2)CC1 | 5%
CCOC(=O)C1CCN(C(=S)Nc2cccc(C)c2C)CC1 | 52.8% (active)
Clc1cccc(Cl)c1Cn1cnc2c(N3CCCCCC3)ncnc21 | 14.8%
O=C(Nc1cccc(N=Cc2cc(Cl)cc(Br)c2O)c1)c1ccco1 | 44.4%
Cc1ccccc1Nc1ncccc1C(=O)N1CCOCC1 | -9.3%
O=C1c2cccc3c(O)ccc(c23)C(=O)N1Cc1ccccc1 | 7.6%
Cc1ccc2c(c1)nnn2C1CCN(S(=O)(=O)c2ccc(C(=O)O)cc2)CC1 | 3.6%
CC(C)(C)NC(=O)COC(=O)Cc1ccc(Cl)cc1 | -0.9%
O=C(Nc1ccc2nsnc2c1)N1CCCCC1 | 24.1%
Cc1cc(C)nc(NS(=O)(=O)c2ccc(Br)cc2)n1 | -3.5%
N#Cc1nc(-c2ccc(Cl)cc2)oc1N1CCCCC1 | -8.5%
CN(C)c1nc(OCCNC(=O)Nc2ccc(Cl)cc2)nc(N(C)C)n1 | 1.2%
O=C(NC(=S)Nc1cnc2ccccc2c1)c1ccccc1 | 10.3%
O=C(NCc1ccco1)c1cc2nc(C3CC3)cc(C(F)(F)F)n2n1 | 8.5%
O=[N+]([O-])c1ccc(Cc2ccncc2)cc1 | -1.9%
